The source of these data is PubChem BioAssay AID488969 (Vanderbilt High Throughput Screening Facility, 2010).

In all, about 110,000 compounds were measured (“z-score”: median about -0.1, highest 2% from about 2 on). Many of the other results were omitted from the sample, so the highest values are more common in it than they were. Calls of active or inactive are those of the source.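 How the source made its calls: active means z-score in the third read window above 3 or below -3; inactive means the rest.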

Metabotropic glutamate receptor 8 (Rattus norvegicus), sequence (P70579 whole entry, looked up): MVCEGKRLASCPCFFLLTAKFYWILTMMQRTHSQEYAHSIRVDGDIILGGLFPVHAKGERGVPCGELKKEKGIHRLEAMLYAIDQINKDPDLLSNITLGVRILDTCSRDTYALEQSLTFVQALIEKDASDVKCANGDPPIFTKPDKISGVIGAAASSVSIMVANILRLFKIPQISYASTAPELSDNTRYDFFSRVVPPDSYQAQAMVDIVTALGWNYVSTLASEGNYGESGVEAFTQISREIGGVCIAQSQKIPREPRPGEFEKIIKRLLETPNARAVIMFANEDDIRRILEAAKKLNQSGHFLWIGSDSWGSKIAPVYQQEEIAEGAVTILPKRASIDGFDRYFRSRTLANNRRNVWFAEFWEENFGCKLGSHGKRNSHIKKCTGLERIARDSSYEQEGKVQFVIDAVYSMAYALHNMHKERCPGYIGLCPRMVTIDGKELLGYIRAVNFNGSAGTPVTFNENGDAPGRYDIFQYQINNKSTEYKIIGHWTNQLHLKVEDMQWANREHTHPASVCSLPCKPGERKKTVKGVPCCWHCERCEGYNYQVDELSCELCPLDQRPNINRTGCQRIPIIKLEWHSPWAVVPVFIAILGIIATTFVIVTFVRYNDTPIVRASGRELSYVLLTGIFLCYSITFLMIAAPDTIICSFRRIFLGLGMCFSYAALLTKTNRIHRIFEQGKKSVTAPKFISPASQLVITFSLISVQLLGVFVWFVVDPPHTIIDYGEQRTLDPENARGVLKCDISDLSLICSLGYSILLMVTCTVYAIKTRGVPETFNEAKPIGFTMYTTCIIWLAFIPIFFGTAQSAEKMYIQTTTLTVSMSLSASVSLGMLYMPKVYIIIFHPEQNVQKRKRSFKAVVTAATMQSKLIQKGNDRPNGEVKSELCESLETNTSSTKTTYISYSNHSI

The assay addresses Metabotropic glutamate receptor 8 (Rattus norvegicus) (UniProt P70579). Briefly: rat mGluR8 modulators via GIRK flux, primary screen, cell-based, thallium flux, HTS (AID 488969). As to conditions: HEK293 rat mGluR8, GIRK (G protein-gated inwardly rectifying potassium channel) thallium flux, FluoZin2; at 10 µM; stronger effect = higher value; submaximal glutamate (EC20) added with thallium.
Take `CCOC(=O)Cc1c(C)nc2cc(-c3ccc(C)cc3)[nH]n2c1=O`: the z-score amounted to 0.0804. Next, `COc1ccc(N2CCN(C(=O)c3cn(C4CCCC4)c(=O)c4c3c3ccccc3n4C)CC2)cc1`: -0.454.

For `O=C(NC(=S)Nc1ccc(S(=O)(=O)N2CCCC2)cc1)c1cccs1`, the z-score is 1.1. The figure for `Cc1ccc2nc(-c3ccc(N4C(=N)SC5CS(=O)(=O)CC54)cc3)sc2c1` (centres undefined) is 2.09; for `CC(C)(C)C(=O)NC(=S)N1CCOCC1` it is -0.0566; for `N#CC(c1ccccc1)c1ccc2c(C(F)(F)F)cc(C(F)(F)F)nc2n1` (centres undefined) it is 0.135. Next, `CCOC(=O)Nc1cccc(NC(=O)c2cc(OC)cc(OC)c2)c1`: -0.454; `O=C(O)c1cc(NS(=O)(=O)c2ccc(N3CCCCC3)c([N+](=O)[O-])c2)cc(C(=O)O)c1`: -0.105. Next, `Cc1ccccc1-c1nnc(Cc2ccccc2)o1`: -0.211.

For `O=C(CCC(=O)OCC(=O)c1cccc([N+](=O)[O-])c1)Nc1cccc(Cl)c1Cl`, the z-score was -0.0921. The figure for `CCn1c(SCC(N)=O)nc2sc3c(c2c1=O)CCCC3` is 8.59 (active); for `Cc1ccc(-c2cc(C(=O)Nc3ccccc3C)c3ccccc3n2)o1` it is 0.279.

The compound `COc1ccccc1NC(=O)Cc1nn(C)c(=O)c2ccccc12` returned a z-score of -0.677. The figure for `COc1cccc(NC(=O)CCCn2c(=S)[nH]c3ccccc3c2=O)c1` is 3.39 (active); for `Cc1c(C#N)c2ncn(Cc3ccccc3)c(=O)c2n1-c1ccccc1` it is -0.85. The figure for `CCSc1nnc(NC(=O)NC(CC)(C(F)(F)F)C(F)(F)F)s1` is 3.86 (active); for `CC(=O)Nc1ccc(N(C(=O)Cc2c[nH]c3ccccc23)C(C(=O)NC2CCCCC2)c2ccco2)cc1` (centres undefined) it is 1.17.

As to `Cc1ccc2oc(-c3cccc(NC(=O)c4cc(-n5cnnc5)ccc4Cl)c3)nc2c1`, the z-score was -0.0315.

In turn, `O=C(CSc1ncnc2sc3c(c12)CCCCC3)NCc1ccco1` registered a z-score of 1.08. The figure for `O=C(COc1ccccc1)Nc1ccc([N+](=O)[O-])cc1` is 0.423. Next, `O=C(Oc1ccc(Br)cc1C(=S)N1CCCC1)c1ccccc1Cl`: -0.0754.

`CC(C)(C)n1ncc2c(=O)n(Cc3ccc(Cl)cc3Cl)cnc21`: the z-score is -1.25. Next, `COC(=O)c1ccc(COC(=O)c2ccc(SC)cc2OC)cc1`: -0.178; `Cc1ccc(Nc2nnc(-c3ccncc3)s2)c(Br)c1`: 0.13; `CN(C)S(=O)(=O)c1cccc(NC(=O)Cc2ccc(Cl)cc2)c1`: 4.58 (active). As to `CCOC(=O)N1CCN(CC(O)COCc2ccc(OC)c(OC)c2)CC1` (centres undefined), the z-score is 0.0416. Next, `O=C(NC1CCCC1)C(Cc1ccccc1)n1cccc1` (centres undefined): 0.182; `CCCn1c(=N)n(CCOCCOCCn2c(=N)n(CCC)c3ccccc32)c2ccccc21`: 0.012.

Compound `Cc1ccnc(SCC(=O)Nc2c(C)n(C)n(-c3ccccc3)c2=O)n1` showed a z-score of -0.181.

As for `COc1ccccc1OCCCCCc1c(C)n[nH]c1C`, the z-score was -0.151. Next, `CCOc1ccc(N(CC(=O)NN=C2CCN(C)CC2)S(C)(=O)=O)cc1`: -0.0704; `CCOc1cc(C)cc2oc(=O)cc(-c3ccccc3)c12`: 0.0205. The figure for `c1ccc(CCNc2nc(-c3cccnc3)cs2)cc1` is -0.023; for `CCC(=O)NCCCCNC(=O)CC` it is 0.217. The compound `COC(=O)CSc1n[nH]c(-c2cccnc2)n1` registered a z-score of 2.21. `Cc1nc2cc(NC(=O)N3c4ccccc4CC3C)ccc2n1C` (centres undefined) came in with a z-score of -0.544. The figure for `CN(C)CCC1Sc2ccccc2Oc2ccccc21` (centres undefined) is 1.77; for `Cc1cc(C)c2[nH]c(=S)cc(C)c2c1` it is 5.14 (active); for `O=C(NC(=S)Nc1ccccc1)c1cc(-c2ccccc2)nc2ccccc12` it is 9.35 (active). The compound `Cc1ccc(CSc2nnc(-c3ccc(S(=O)(=O)N4CCCC4)cc3)o2)cc1` returned a z-score of 1.62. Next, `COc1ccc(N2CCN(CCCNC(=O)Nc3ccccc3)CC2)cc1`: 0.121. `C/C(=N\NC(=O)c1ccccc1)c1nc2ccccc2n1C`: the z-score was 3.71 (active).

As for `CCOC(=O)c1cc2c(nc1NC(=S)NCc1ccccc1)CCCC2`, the z-score came to 2.16. Compound `Fc1ccc(NC(=S)N2CCCc3ccccc32)cc1` yielded a z-score of -0.143. The figure for `COc1ccc(NC(=S)N2CCN(C/C=C/c3ccccc3)CC2)cc1` is -0.821; for `COc1ccc(CCNC(=O)C2CCN(S(=O)(=O)c3ccc(OC)c(OC)c3)CC2)cc1` it is -0.362; for `O=C(CCC(=O)OCC(=O)c1ccc(-c2ccccc2)cc1)Nc1cccc2cccnc12` it is -0.0975. Next, `O=C(CSc1nc2cc(Cl)ccc2c(=O)n1Cc1ccco1)Nc1ccc(S(=O)(=O)N2CCOCC2)cc1`: 2.05. With `CN(C)c1ccc(/C=N\Nc2nc(-c3ccccc3)cc(=O)[nH]2)cc1`, the z-score is -0.138. Compound `CCCCc1ccc(NC(=S)Nc2ccc(Nc3ccc(OC)cc3)cc2)cc1` gave a z-score of -0.0123. The figure for `Brc1ccc(CN2C3=NCCCN3c3ccccc32)cc1` is 0.755. Next, `O=C(CSc1nc2ccsc2c(=O)n1NC(=O)c1ccccc1)Nc1nccs1`: -0.202; `COc1ccc(C(=O)NCc2cn3ccsc3n2)cc1OC`: -0.547. Next, `Cc1cc(C(F)(F)F)nc(SCC(=O)NC2=NC(=O)C(C)S2)n1` (centres undefined): 0.475.
